# Test results: PubChem BioAssay (NCATS)
# Records with an inconclusive call do not appear. Some of the results follow. Where a call stands in place of a potency, no number is given. The source made the active and inactive calls. The call rests on the fitted dose curve; in most records, active means well fitted curve in the direction sought with a large enough effect; inconclusive means small, poorly fitted or top-dose-only effect, or another doubt; inactive means no such curve, though single readings can be large; an effect the other way counts as inactive or inconclusive.
# Tests used:
# [1] = target: Tyrosine-protein kinase Yes (Homo sapiens) (UniProt P07947); assay: qHTS for small molecule inhibitors of Yes1 kinase: Primary Screen (AID 686947); conditions: Yes1 kinase biochemical qHTS inhibition; series mostly up to 76.9 µM; further: nearly all actives have a fitted effect of over 60% in size; further: potency means the concentration at half of the fitted maximal effect
# Outline: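 In this qHTS format, inhibition is expressed relative to DMSO controls with enzyme (maximum) and without enzyme (minimum). The 60 min room-temperature reaction uses 0.1 mM ATP, with ADP detected by luminescence.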
# [2] = qHTS for small molecule inhibitors of Yes1 kinase: Counter Assay (AID 686950); conditions: series mostly up to 76.9 µM;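 further: no kinase present so only ADP-Glo detection of a fixed ADP amount is tested; luminescence from ADP-Glo reporting ADP in a fixed ATP and ADP mixture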
# Outline: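 ADP-Glo luminescence read after a 60 min room-temperature incubation of compound with an ATP/ADP mix (0.08 mM/0.02 mM) and no kinase, following a 20 min compound preincubation. Signal scaled between ATP+ADP (max) and 0.1 mM ATP-only (min) wells; Tris pH 7.5, Mg2+, DTT.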
# [3] = target: DNA polymerase kappa (Homo sapiens) (UniProt Q9UBT6); assay: qHTS for Inhibitors of Polymerase Kappa: Confirmatory Assay for Cherry-picked Compounds (AID 720501); conditions: purified Pol-kappa, fluorescent strand-displacement substrate; further: potency means the concentration at half of the fitted maximal effect
# Outline: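 Strand-displacement fluorescence read-out: TAMRA reporter released from a BHQ-2-quenched template, measured at 525/598 nm over a 10 min kinetic window. Substrate was 50 nM final; enzyme was 10 nM Pol-kappa, preincubated 15 min at room temperature with compound.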
# [4] = target: DNA polymerase iota (Homo sapiens) (UniProt Q9UNA4); assay: qHTS for Inhibitors of Polymerase Iota: Confirmatory Assay for Cherry-picked Compounds (AID 720496); conditions: Pol iota primer extension, TAMRA/BHQ fluorescence; further: potency means the concentration at half of the fitted maximal effect
# Outline: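 10 nM Pol iota + cpd, 15 min RT; start w/ 50 nM (final) TAMRA reporter/BHQ-2 template primer substrate; ex 525/em 598 nm read at 0 and 10 min kinetic.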
# [5] = target: Phosphoglycerate kinase, glycosomal (Trypanosoma brucei brucei) (UniProt P07378); assay: qHTS for inhibitors of Phosphogylcerate Kinase: Hit Validation Screen (AID 686980); conditions: TbPGK coupled GAPDH assay, Kinase-Glo luminescence; further: potency means the concentration at half of the fitted maximal effect; nearly all actives have a fitted effect of over 65% in size
# Outline: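 Recombinant glycosomal PGK reaction used 1,3-bisphosphoglycerate generated in-well by GAPDH (100nM final) in 100mM TEA pH 7.6, 5mM MgCl2, 0.01% Tween-20. After 60 minutes at room temperature, ATP was read by Kinase-Glo Plus luminescence end-point.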
# Chain of DNA polymerase kappa (Homo sapiens) (Q9UBT6 whole entry, looked up): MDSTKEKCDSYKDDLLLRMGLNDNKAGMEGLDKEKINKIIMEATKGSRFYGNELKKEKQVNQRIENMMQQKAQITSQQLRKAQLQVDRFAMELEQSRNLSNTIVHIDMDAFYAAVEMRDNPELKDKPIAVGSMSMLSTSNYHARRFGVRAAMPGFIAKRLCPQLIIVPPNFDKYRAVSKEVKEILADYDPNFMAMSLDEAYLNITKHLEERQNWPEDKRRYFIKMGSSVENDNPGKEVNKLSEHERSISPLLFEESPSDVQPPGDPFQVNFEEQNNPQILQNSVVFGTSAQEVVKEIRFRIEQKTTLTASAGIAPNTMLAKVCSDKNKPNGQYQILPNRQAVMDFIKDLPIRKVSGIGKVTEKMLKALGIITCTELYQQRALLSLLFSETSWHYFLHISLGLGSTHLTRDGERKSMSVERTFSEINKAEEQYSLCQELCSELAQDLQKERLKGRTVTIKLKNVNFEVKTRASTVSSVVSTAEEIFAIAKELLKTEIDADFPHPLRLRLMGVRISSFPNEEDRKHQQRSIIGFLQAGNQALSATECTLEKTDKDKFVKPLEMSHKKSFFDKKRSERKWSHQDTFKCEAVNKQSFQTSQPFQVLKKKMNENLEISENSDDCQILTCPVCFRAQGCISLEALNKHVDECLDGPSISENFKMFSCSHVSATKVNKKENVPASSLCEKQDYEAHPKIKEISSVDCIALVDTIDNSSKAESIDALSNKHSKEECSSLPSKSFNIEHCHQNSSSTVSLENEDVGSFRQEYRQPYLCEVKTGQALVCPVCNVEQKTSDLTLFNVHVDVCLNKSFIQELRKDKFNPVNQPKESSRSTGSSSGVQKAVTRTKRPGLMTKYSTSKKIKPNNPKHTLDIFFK
# Chain of Tyrosine-protein kinase Yes (Homo sapiens) (P07947 whole entry, looked up): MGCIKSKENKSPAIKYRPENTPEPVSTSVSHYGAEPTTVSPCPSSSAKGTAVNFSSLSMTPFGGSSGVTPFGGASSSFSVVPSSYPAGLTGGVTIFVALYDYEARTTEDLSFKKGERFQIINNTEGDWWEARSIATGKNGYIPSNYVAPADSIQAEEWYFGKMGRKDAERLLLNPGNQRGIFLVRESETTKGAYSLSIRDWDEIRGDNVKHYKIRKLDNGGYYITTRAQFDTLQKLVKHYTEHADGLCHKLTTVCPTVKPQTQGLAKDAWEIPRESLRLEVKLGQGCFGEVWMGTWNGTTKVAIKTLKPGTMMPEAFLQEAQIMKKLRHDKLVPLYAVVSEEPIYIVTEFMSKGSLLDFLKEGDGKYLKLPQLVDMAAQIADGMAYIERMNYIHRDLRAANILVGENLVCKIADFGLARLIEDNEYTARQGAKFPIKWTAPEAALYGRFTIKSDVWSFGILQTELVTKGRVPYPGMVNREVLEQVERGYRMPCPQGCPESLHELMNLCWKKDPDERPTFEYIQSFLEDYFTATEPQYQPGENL
# Chain of DNA polymerase iota (Homo sapiens) (Q9UNA4 whole entry, looked up): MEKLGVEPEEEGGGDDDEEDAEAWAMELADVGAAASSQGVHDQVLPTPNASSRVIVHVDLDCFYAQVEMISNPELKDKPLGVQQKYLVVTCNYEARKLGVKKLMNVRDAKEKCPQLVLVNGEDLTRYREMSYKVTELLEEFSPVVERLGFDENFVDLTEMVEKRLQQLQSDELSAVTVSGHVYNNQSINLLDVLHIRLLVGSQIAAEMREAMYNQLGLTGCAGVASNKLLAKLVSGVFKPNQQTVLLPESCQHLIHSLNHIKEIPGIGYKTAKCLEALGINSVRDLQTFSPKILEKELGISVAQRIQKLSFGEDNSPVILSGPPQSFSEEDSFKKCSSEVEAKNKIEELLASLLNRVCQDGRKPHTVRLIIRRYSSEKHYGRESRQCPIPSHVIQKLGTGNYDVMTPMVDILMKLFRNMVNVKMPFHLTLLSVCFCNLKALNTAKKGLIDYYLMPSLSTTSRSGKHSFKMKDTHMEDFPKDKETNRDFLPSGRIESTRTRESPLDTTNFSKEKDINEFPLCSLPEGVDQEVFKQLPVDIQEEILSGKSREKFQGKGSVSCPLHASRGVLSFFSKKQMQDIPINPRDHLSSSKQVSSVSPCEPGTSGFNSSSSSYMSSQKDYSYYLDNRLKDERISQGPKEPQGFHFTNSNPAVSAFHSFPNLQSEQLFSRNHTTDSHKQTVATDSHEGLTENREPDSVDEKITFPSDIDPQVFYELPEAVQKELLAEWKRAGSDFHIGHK
# Chain of Phosphoglycerate kinase, glycosomal (Trypanosoma brucei brucei) (P07378 whole entry, looked up): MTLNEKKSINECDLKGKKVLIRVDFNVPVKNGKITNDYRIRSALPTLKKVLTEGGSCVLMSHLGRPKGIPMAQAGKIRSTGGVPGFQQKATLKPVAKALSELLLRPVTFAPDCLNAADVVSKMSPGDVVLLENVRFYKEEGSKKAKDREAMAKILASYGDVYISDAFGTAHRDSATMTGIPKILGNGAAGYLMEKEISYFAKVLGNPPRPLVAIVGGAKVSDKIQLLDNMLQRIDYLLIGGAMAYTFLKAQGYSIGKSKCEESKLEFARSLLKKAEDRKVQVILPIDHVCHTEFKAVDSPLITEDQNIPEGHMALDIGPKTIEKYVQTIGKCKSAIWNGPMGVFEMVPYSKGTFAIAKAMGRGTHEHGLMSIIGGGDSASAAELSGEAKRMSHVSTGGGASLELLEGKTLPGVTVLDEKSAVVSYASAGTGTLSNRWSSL
compound,measurement,setting,value
CCc1ccc(Oc2nccc(-c3c(-c4ccc(F)cc4)ncn3C3CCNCC3)n2)cc1,Potency,[1],inactive
same,outcome,[2],inactive
NS(=O)(=O)c1ccc(Nc2cc(-c3ccc(O)c(F)c3)[nH]n2)cc1,Potency,[1],5.82 µM (active)
same,outcome,[2],inactive
CNC(=O)c1cc(-c2ccc(F)cc2)cc(-c2ccc(S(=O)(=O)N3CCCC3)cc2)c1N,Potency,[1],inactive
same,outcome,[2],inactive
Nc1nc(-c2cccc(Cl)c2)c(-c2ccc3ncccc3n2)s1,Potency,[1],1.16 µM (active)
same,outcome,[2],inactive
CN1CCN(C(=O)c2ccc(NC(=O)Nc3ccc(N(C)c4ccnc(Nc5ccc(CS(C)(=O)=O)cc5)n4)cc3)cc2)CC1,Potency,[1],14.6 µM (active)
same,outcome,[2],inactive
c1ccc(-c2nc3n(c2-c2ccc4c(c2)OCO4)CCC3)nc1,Potency,[1],inactive
same,outcome,[2],inactive
Cc1cc(-c2ccco2)cc(C)c1C=Cc1cncc(-c2nn[nH]n2)c1,Potency,[1],1.04 µM (active)
same,outcome,[2],inactive
N#Cc1cccc(Nc2ncc(-c3ccccc3)o2)c1,Potency,[1],26 µM (active)
same,outcome,[2],inactive
NC(=O)CCc1ccccc1Oc1nccc(-c2c(-c3ccc(F)cc3)ncn2C2CCNCC2)n1,Potency,[1],inactive
same,outcome,[2],inactive
Cc1nc(-c2ccccc2)n2nc(NCCCN3CCOCC3)ncc12,Potency,[1],32.8 µM (active)
same,outcome,[2],inactive
COc1cc2c(cc1Nc1nc(N3CCc4ccccc43)c3cc[nH]c3n1)N(C(=O)CN(C)C)CC2,Potency,[1],inactive
same,outcome,[2],inactive
Fc1cccc(COc2ccc(Nc3ncncc3C#Cc3ccccc3)cc2Cl)c1,Potency,[1],inactive
same,outcome,[2],inactive
Fc1ccc(-c2ncn(C3CCNCC3)c2-c2ccnc(Oc3ccccc3)n2)cc1,Potency,[1],11.6 µM (active)
same,outcome,[2],inactive
O=C(OC1CNC(C#Cc2cc3ncnc(Nc4ccc(OCc5cccc(F)c5)c(Cl)c4)c3s2)C1)N1CCOCC1 (stereo unspecified),Potency,[1],6.54 µM (active)
same,outcome,[2],inactive
CCn1c(-c2nonc2N)nc2c(C#CCN)ncc(OCCCN)c21,Potency,[1],inactive
same,outcome,[2],inactive
O=C(Nc1n[nH]c2nc(-c3ccco3)ccc12)C1CC1,Potency,[1],2.32 µM (active)
same,outcome,[2],inactive
COc1cc(C)c(NC(=O)CN(C)C)cc1Nc1nc(Nc2cccc(F)c2C(N)=O)c2cc[nH]c2n1,Potency,[1],inactive
same,outcome,[2],inactive
CCN1CCC(CC(=O)Nc2n[nH]c3nc(-c4cccs4)c(Br)cc23)CC1,Potency,[1],26 µM (active)
same,outcome,[2],inactive
CCC(=O)Nc1ccc(C)c(-c2ccc(C(=O)NCC3CC3)cc2)c1,Potency,[1],inactive
same,outcome,[2],inactive
COC(=O)Nc1nc2ccc(Oc3cccc(NC(=O)Nc4cc(C(F)(F)F)ccc4F)c3)cc2[nH]1,Potency,[1],11.6 µM (active)
same,outcome,[2],inactive
CC1(C)CC(n2cnc(-c3ccc(F)cc3)c2-c2ccnc(N)n2)CC(C)(C)N1,Potency,[1],5.19 µM (active)
same,outcome,[2],inactive
Fc1ccc(-c2ncn(C3CCNCC3)c2-c2ccnc(Oc3cccc(C(F)(F)F)c3)n2)cc1,Potency,[1],inactive
same,outcome,[2],inactive
O=C(O)c1ccc(Oc2nccc(-c3c(-c4ccc(F)cc4)ncn3C3CCNCC3)n2)cc1,Potency,[1],inactive
same,outcome,[2],inactive
NS(=O)(=O)c1cccc(Nc2cc(-c3ccc(F)cc3)[nH]n2)c1,Potency,[1],3.68 µM (active)
same,outcome,[2],inactive
CNC(=O)c1cncc(C=Cc2c(Cl)cccc2Cl)c1,Potency,[1],0.823 µM (active)
same,outcome,[2],inactive
CN1CCN(Cc2ccc(-c3cc4ncnc(Nc5ccc(OCc6cccc(F)c6)c(Cl)c5)c4s3)o2)CC1,Potency,[1],0.823 µM (active)
same,outcome,[2],inactive
COc1cc(Nc2ncc(-c3ccccc3)o2)cc(OC)c1OC,Potency,[1],0.328 µM (active)
same,outcome,[2],inactive
COc1cccc(-n2ncc3c(NN=Cc4ccncc4)ncnc32)c1,Potency,[1],0.0923 µM (active)
same,outcome,[2],inactive
COc1cc2ncn(-c3cc(OCc4ccccc4C(F)(F)F)c(C(=O)N(C)C)s3)c2cc1OC,Potency,[1],7.33 µM (active)
same,outcome,[2],inactive
CCn1c(-c2nonc2N)nc2ccncc21,Potency,[1],inactive
same,outcome,[2],inactive
COc1ccc(-c2cc3c(N)ncnc3o2)cc1,Potency,[1],6.54 µM (active)
same,outcome,[2],inactive
CCn1c(-c2nonc2N)nc2cncc(C(=O)NCCNC)c21,Potency,[1],1.3 µM (active)
same,outcome,[2],inactive
CCNC(=O)OC1CNC(C#Cc2cc3ncnc(Nc4ccc(OCc5cccc(F)c5)c(Cl)c4)c3s2)C1 (stereo unspecified),Potency,[1],8.23 µM (active)
same,outcome,[2],inactive
Nc1nccc(C#Cc2cncnc2Nc2ccc(OCc3cccc(F)c3)c(Cl)c2)n1,Potency,[1],inactive
same,outcome,[2],inactive
COc1ccc(Nc2ncc(-c3ccccc3)o2)cc1OC,Potency,[1],1.16 µM (active)
same,outcome,[2],inactive
COc1ccc(-c2nn3ncccc3c2-c2ccnc(Nc3ccc(Cl)c(C(F)(F)F)c3)n2)cc1,Potency,[1],3.68 µM (active)
same,outcome,[2],inactive
COC(=O)Nc1nc2ccc(Oc3ccc(NC(=O)Nc4ccccc4)cc3)cc2[nH]1,Potency,[1],inactive
same,outcome,[2],inactive
O=C1NC(=O)C(c2cccc(Cl)c2)=C1Nc1ccc(Cl)c(C(=O)O)c1,Potency,[1],inactive
same,outcome,[2],inactive
CS(=O)(=O)CCNCc1ccoc1-c1ccc2ncnc(Nc3ccc(OCc4ccccc4)cc3)c2c1,Potency,[1],3.68 µM (active)
same,outcome,[2],inactive
Nc1nccc(-c2c(-c3ccc(F)cc3)ncn2C2CCC(O)CC2)n1 (stereo unspecified),Potency,[1],0.733 µM (active)
same,outcome,[2],inactive
CS(=O)(=O)CCNCc1ccc(-c2ccc3ncnc(Nc4ccc(OCc5ccccc5)cc4)c3c2)o1,Potency,[1],0.463 µM (active)
same,outcome,[2],inactive
NC(=O)c1cccc(Nc2nccc(Nc3cccc4[nH]ncc34)n2)c1,Potency,[1],0.0292 µM (active)
same,outcome,[2],inactive
CCOc1ccc2c(-c3ccnc(Nc4cc(OC)cc(C(F)(F)F)c4)n3)cnn2n1,outcome,[2],inactive
O=C(Nc1ccc(Oc2ccc3nc(NC(=O)c4ccco4)[nH]c3c2)cc1)Nc1cc(C(F)(F)F)ccc1F,Potency,[1],4.12 µM (active)
same,outcome,[2],inactive
O=S(=O)(CCOCc1ccc(-c2ccc3ncnc(Nc4ccc(OCc5cccc(F)c5)c(Cl)c4)c3c2)o1)c1ccccc1,outcome,[2],inactive
CC(=Nc1ccc(S(N)(=O)=O)cc1)c1c(O)[nH]c2ccccc12,outcome,[2],inactive
CCn1c(-c2nonc2N)nc2c(C#CC(C)(C)O)nc(OCC(N)c3ccccc3)cc21 (stereo unspecified),outcome,[2],inactive
COc1cccc(-n2ncc3c(NN=Cc4ccc(C)cc4)ncnc32)c1,outcome,[2],inactive
CCN1CCC(C(=O)Nc2n[nH]c3nnc(-c4cccc(F)c4F)cc23)CC1,outcome,[2],inactive
CN(C)CCCNc1nccc(-c2c(-c3ccc(F)cc3)nn3cc(C(F)(F)F)ccc23)n1,outcome,[2],inactive
Fc1ccc(-c2ncn(CCCN3CCOCC3)c2-c2ccncc2)cc1,outcome,[2],inactive
Cc1cccc(Nc2ncc(-c3ccccc3)o2)c1,outcome,[2],inactive
O=C(Nc1n[nH]c2cc(-c3ccccc3)ccc12)C1CC1,outcome,[2],inactive
CN(C)c1cc2c(Nc3ccc4nc(Cc5ccccc5)[nH]c4c3)ncnc2cn1,Potency,[1],0.412 µM (active)
same,outcome,[2],inactive
COc1cccc(COc2cc(-n3cnc4ccccc43)sc2C(N)=O)c1,Potency,[1],inactive
same,outcome,[2],inactive
Nc1nccc(-c2c(-c3ccc(F)cc3)nn3cc(C(F)(F)F)ccc23)n1,outcome,[2],inactive
CS(=O)(=O)CCNCc1nc(-c2ccc3ncnc(Nc4ccc(OCc5cccc(C(F)(F)F)c5)cc4)c3c2)cs1,outcome,[2],inactive
COc1ccc(-c2ccncc2)cc1C(N)=O,Potency,[1],inactive
same,outcome,[2],inactive
Fc1ccc(-c2c(-c3ccncc3)nc3n2CCS3)cc1,outcome,[2],inactive
Cc1ccc(NC(=O)c2ccoc2)cc1-c1ccc(C(=O)NCC2CC2)cc1,outcome,[2],inactive
CCS(=O)(=O)c1ccc(OC)c(Nc2ncc(-c3ccccc3Cl)o2)c1,outcome,[2],inactive
c1ccc(Nc2ncc(-c3ccccc3)o2)cc1,outcome,[2],inactive
CCc1nn2ncccc2c1-c1ccnc(NC2CC2)n1,outcome,[2],inactive
NS(=O)(=O)c1ccc(-c2cc3ccncc3cc2OCc2ccccc2)cc1,outcome,[2],inactive
COc1ccc(C2=C(N3CCc4ccccc43)C(=O)NC2=O)cc1,outcome,[2],inactive
Cc1cc(-c2ccccn2)cc(C)c1C=Cc1cncc(-c2nn[nH]n2)c1,Potency,[1],2.07 µM (active)
same,outcome,[2],inactive
CCc1nccc2c1nc(-c1nonc1N)n2CC,outcome,[2],inactive
NS(=O)(=O)c1ccc(-c2ccc3c(NC(=O)C4CC4)n[nH]c3c2)cc1,Potency,[1],1.84 µM (active)
same,outcome,[2],inactive
CC(Oc1cc(-n2cnc3ccc(OCC(O)CO)cc32)sc1C(N)=O)c1ccccc1Cl (stereo unspecified),outcome,[2],inactive
Cc1ccc(C(=O)NC2CCC2)cc1-c1ccc(C(=O)NCC2CC2)cc1,outcome,[2],inactive
O=C1NC(=O)C(c2ccccc2)=C1Nc1ccccc1,outcome,[2],inactive
c1cnn2ncc(-c3ccnc(Nc4ccc5c(c4)OCCO5)n3)c2c1,outcome,[2],inactive
c1ccc(Cc2nc3ccc(Nc4ncnc5ccccc45)cc3[nH]2)cc1,Potency,[1],1.16 µM (active)
same,outcome,[2],inactive
Fc1ccc(-c2ncn(C3CCNCC3)c2-c2ccnc(Oc3ccc(Cl)cc3)n2)cc1,outcome,[2],inactive
Nc1ncnc2occ(-c3ccc(NC(=O)Nc4cccc(C(F)(F)F)c4)cc3)c12,Potency,[1],1.64 µM (active)
same,outcome,[2],inactive
O=C1NC(=O)C(c2ccccc2Cl)=C1Nc1cc(Cl)c(O)c(Cl)c1,outcome,[2],inactive
COc1ccccc1C1=C(Nc2ccccc2)C(=O)NC1=O,outcome,[2],inactive
N#Cc1cccc(Nc2nccc(-c3cnn4ncccc34)n2)c1,outcome,[2],inactive
NC(=O)c1sc(-n2cnc3ccccc32)cc1OCc1ccccc1Br,Potency,[1],18.4 µM (active)
same,outcome,[2],inactive
COC(=O)Nc1nc2ccc(Oc3ccc(NC(=O)Nc4cc(C(F)(F)F)ccc4F)cc3)cc2s1,Potency,[1],inactive
same,outcome,[2],inactive
Cc1ccc(C(=O)NC(C)C)cc1-c1ccc(C(=O)NCC2CC2)cc1,Potency,[1],inactive
same,outcome,[2],inactive
O=C1NN(c2ccccc2)C(=O)/C1=C/c1ccc(-c2cccc(C(=O)O)c2)o1,Potency,[3],16.8 µM (active)
O=C(c1cc2c(s1)CCC2)N1CCN(c2ccccc2)CC1,Potency,[4],37.7 µM (active)
same,Potency,[3],42.3 µM (active)
O=C(N/N=C/c1ccco1)c1ccc(C(=O)N/N=C/c2ccco2)o1,Potency,[4],42.3 µM (active)
O=C(Oc1ccc(-c2nc(-c3ccccn3)no2)cc1)c1ccccc1,Potency,[5],16.3 µM (active)
Cc1ccc(-c2nn(-c3ccccc3)cc2/C=C2\SC(=S)N(CCCCCC(=O)O)C2=O)o1,Potency,[4],29.9 µM (active)
same,Potency,[3],33.6 µM (active)
